Screening results as filed in PubChem BioAssay.
SENP6 inh – SENP6 protease inhibitors, primary screen, biochemical, luminescence, uHTS. Sentrin-specific protease 6 (Homo sapiens), Q9GZR1. Recombinant SENP6 catalytic domain, aminoluciferin luminescence. inhibition, % at 10 µM. hit rate 1.8% among 330,000. AID 2599, 2010;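 active = inhibition above about 50% at the single tested dose, limit read from the data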;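 note: plate controls were DMSO wells with enzyme for no effect and DMSO wells lacking enzyme for full effect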
Target sequence (Q9GZR1 628-1112 limits assumed): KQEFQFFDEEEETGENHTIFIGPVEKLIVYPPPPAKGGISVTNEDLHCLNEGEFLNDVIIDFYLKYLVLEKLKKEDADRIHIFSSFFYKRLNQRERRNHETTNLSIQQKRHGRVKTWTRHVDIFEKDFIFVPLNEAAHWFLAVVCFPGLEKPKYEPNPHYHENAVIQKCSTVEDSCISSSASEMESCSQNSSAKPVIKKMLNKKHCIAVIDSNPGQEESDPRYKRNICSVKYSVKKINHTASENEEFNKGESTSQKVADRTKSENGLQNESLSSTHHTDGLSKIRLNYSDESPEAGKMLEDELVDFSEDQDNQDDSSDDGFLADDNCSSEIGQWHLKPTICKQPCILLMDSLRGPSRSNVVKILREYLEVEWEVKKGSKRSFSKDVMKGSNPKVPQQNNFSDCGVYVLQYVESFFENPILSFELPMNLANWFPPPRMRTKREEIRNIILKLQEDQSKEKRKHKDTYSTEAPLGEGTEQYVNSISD
SENP8 block-1 – SENP8 protease inhibitors, primary screen, biochemical, luminescence; Sentrin-specific protease 8 (Homo sapiens), Q96LD8; purified SENP8, Z-RLRGG-aminoluciferin cleavage; inhibition, % at 10 µM; hit rate 1.2% among 330,000; in the data active = inhibition above about 50%
PPC-1+TRAIL kill – compounds killing PPC-1 cancer cells with TRAIL present, primary screen, TRAIL potentiator project, ATPLite luminescence, uHTS | PPC-1 cells + TRAIL, ATPLite viability luminescence | cell killing (% activity), % at 4 µM or 5 µM | hit rate 0.41% among 220,000 | AID 1443, 2008;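 active = cell killing above 50% in the first pass at 4 µM, then a duplicate retest at 5 µM averaging 50% or more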;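 note: plate controls were cells with TRAIL plus DMSO for no effect and medium-only wells lacking cells for full effect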
TRAIL sens C8 – viability loss with TRAIL in NB7+C8 cells, primary screen, TRAIL sensitizer project, cell-based, ATPlite luminescence | inhibition (viability loss, TRAIL sensitization), % at 10 µM | hit rate 1% among 360,000;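 active = compounds causing at least 50% loss of cell viability in the single-dose screen, relative to plate controls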
SENP7 inh – SENP7 protease inhibitors, primary screen, biochemical, luminescence, uHTS. hit rate 1.5% among 330,000. Sentrin-specific protease 7 (Homo sapiens), Q9BQF6. inhibition, % at 5 µM. recombinant SENP7, Z-RLRGG-aminoluciferin luminescence, 40 min;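 active = inhibition above about 50% at the single test dose, limit read from the data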;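 note: plate controls were DMSO with enzyme for no effect and no enzyme buffer wells for full effect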
SENP8 block-2 – human SENP8 protease inhibitors, primary screen, biochemical, fluorescence, Nedd8 protein substrate, uHTS. Sentrin-specific protease 8 (Homo sapiens), Q96LD8. recombinant SENP8. inhibition, % at 20 µM. hit rate 0.64% among 360,000. AID 602440, 2012; in the data active = inhibition mostly above about 40%, no sharp cut-off; inactive = mostly below about 27%
SENP8 confirm – SENP8 protease inhibitors, retest, confirmation, biochemical, luminescence, single concentration; shares compounds with SENP7 inh; Recombinant SENP8, Z-RLRGG-aminoluciferin luminescence, 60 min; inhibition, % at 12.5 µM; hit rate 40% among 6,200;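 active = mean inhibition across replicates above about 50%, limit read from the data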
SENP6 conf – SENP6 protease inhibitors, confirmation, biochemical, luminescence, single concentration. shares compounds with SENP7 inh. recombinant SENP6, Z-RLRGG-aminoluciferin luminescence. inhibition, % at 12.5 µM. hit rate 58% among 6,200. AID 488915, 2010
SENP7 confirm – SENP7 protease inhibitors, retest, confirmation, biochemical, luminescence, single concentration. AID 488917, 2010. recombinant SENP7, Z-RLRGG-aminoluciferin luminescence, 40 min. shares compounds with SENP7 inh. hit rate 69% among 6,200. inhibition, % at 12.5 µM
Casp3 select – caspase-3 protease inhibitors, confirmation, selectivity assay for SENP inhibitor project, biochemical, single concentration | shares compounds with SENP7 inh | purified caspase-3, Z-DEVD-aminoluciferin luminescence, 60 min | inhibition, % at 12.5 µM | hit rate 60% among 6,200;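 active = mean inhibition above about 50%, limit read from the data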;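 note: plate controls were enzyme with DMSO for no effect and wells without caspase-3 for full effect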
Luc interf – counter-screen for SENP inhibitors: luminescence interference | shares compounds with SENP7 inh | hit rate 39% among 6,200 | inhibition, % at 12.5 µM | Pre-incubated SENP8/Z-RLRGG-aminoluciferin, luciferase luminescence interference;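 active = mean inhibition above about 50% when retested at one dose, limit read from the data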;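 note: plate controls were DMSO wells with completed reaction for no effect and substrate without enzyme for full effect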
* = called active by the depositor; x = no result given. The list is not random: actives were taken first. Their share in the collection is about 3%.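 Rule for the calls, unless noted: active = mean inhibition above about 50% in the one-dose retest (limit read from the data); inactive = the rest.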

SMILES	SENP6 inh	SENP8 block-1	PPC-1+TRAIL kill	TRAIL sens C8	SENP7 inh	SENP8 block-2	SENP8 confirm	SENP6 conf	SENP7 confirm	Casp3 select	Luc interf
Cc1ccc(Cl)cc1NC(=O)c1cc(NC(=O)C2CCCCC2C(=O)O)ccc1N1CCOCC1 (stereo unspecified)	1	10	x	-13	0	-138	x	x	x	x	x
Nc1nc2c(ncn2[C@@H]2O[C@H](CNS(=O)(=O)c3cccnc3)[C@@H](O)[C@H]2O)c(=O)[nH]1	x	x	x	-1	x	13	x	x	x	x	x
O=C(O)c1ccc(N/N=C/c2c[nH]c3ccccc23)cc1	97*	98*	x	18	100*	-279	98*	100*	102*	96*	97*
COc1ccc2cc(-c3ccccc3F)ncc2c1	97*	97*	x	53*	100*	-119	98*	99*	103*	96*	97*
O=C(CCN1C(=O)/C(=C/c2ccc3c(c2)OCO3)SC1=S)Nc1ccc(C(=O)O)cc1	14	40	x	11	1	19	x	x	x	x	x
CCOc1cc(-c2c(C#N)c(N)nc3c2CCc2ccccc2-3)ccc1O	9	6	18	-8	1	-405	x	x	x	x	x
O=C(Nc1ccc(-c2noc(-c3cccs3)n2)cc1)c1cccnc1	38	20	-5	10	55*	7	5	41	68*	26	7
N#C/C(=C/c1cccs1)c1nc2ccccc2[nH]1	48	30	37	27	57*	-68	44	48	84*	58*	22
CCC[C@H]1CN(c2ccccc2)C(=O)[C@@H]1CC(=O)Nc1ccc(Br)cc1	x	x	x	9	x	16	x	x	x	x	x
Cc1ccc(C(=O)O/N=C(\N)Cc2cccs2)c(Cl)c1	87*	70*	x	96*	85*	0	84*	83*	95*	86*	84*
CC(=O)c1ccc(N=Nc2ccc(N(C)C)cc2)cc1	54*	75*	45	78*	93*	37	16	25	16	53*	13
CN(C)c1nc(N(C)C)c2cnn(C)c2n1	x	x	x	-5	x	-1	x	x	x	x	x
O=C(OCc1ccc(Cl)c(Cl)c1)c1cccnc1Cl	37	7	x	-17	3	12	x	x	x	x	x
Cc1cc(NC(=O)c2ccco2)sc1C	83*	68*	x	28	76*	-8	6	60*	86*	81*	67*
CCOC(=O)N1CCN(C2=C(NS(=O)(=O)c3ccc(C)cc3)C(=O)c3ccccc3C2=O)CC1	64*	35	x	53*	36	82*	5	26	3	5	-7
Cc1cccc(C(=O)N2CCCCCC2)c1	-20	-8	0	-3	-11	5	x	x	x	x	x
C=CCn1c(SCC(=O)N2CCN(c3ccc(F)cc3)CC2)nnc1-c1ccco1	-3	-12	4	12	11	14	x	x	x	x	x
COC(=O)/C=c1/sc2nc3ccccc3n2c1=O	-17	-20	-5	1	3	40	x	x	x	x	x
Cc1ccc(C(=O)Nc2scc(-c3ccccc3)c2C(=O)O)cc1	94*	93*	x	30	70*	-153	7	97*	102*	95*	95*
CCOc1ccccc1O[C@H](c1ccccc1)[C@H]1CNCCO1	-2	0	x	16	-2	11	x	x	x	x	x
COc1ccc(-c2cc(-c3ccccc3O)[nH]n2)cc1OC	80*	78*	-8	17	88*	10	93*	92*	101*	69*	93*
NS(=O)(=O)c1cccc(NC(=O)COC(=O)CN2C(=O)c3ccccc3C2=O)c1	13	5	x	3	-4	15	x	x	x	x	x
Nc1nc2sc3c(c2cc1C(=O)N1CCOCC1)CCCC3	-25	-5	1	-11	-7	-479	x	x	x	x	x
Cc1cccc(NC(=S)NNC(=O)c2csc3c2CCCC3)c1	46	61*	8	44	-9	2	46	39	31	15	12
O=C(Sc1cccc2cccnc12)c1ccccc1Br	-12	-11	x	-4	-9	-8	x	x	x	x	x
SMILES	SENP6 inh	SENP8 block-1	PPC-1+TRAIL kill	TRAIL sens C8	SENP7 inh	SENP8 block-2	SENP8 confirm	SENP6 conf	SENP7 confirm	Casp3 select	Luc interf
CCOC(=O)c1c(C)[nH]c(C(=O)OCC(=O)c2ccccc2)c1C	51*	42	x	40	39	-7	46	44	76*	35	17
O=C(COC(=O)c1ccc([N+](=O)[O-])s1)c1ccc[nH]1	35	57*	x	3	6	34	29	79*	24	19	-8
Cc1cc(C)n(CC(=O)NNC(=O)c2ccc(OC(F)(F)F)cc2)n1	-8	3	x	6	-5	11	x	x	x	x	x
Cc1ccc(S(=O)(=O)N2[C@H](C(C)C)[C@H]3[C@H]4C(=O)N(c5ccccc5)C(=O)[C@H]4CC(=O)[C@H]3[C@@H]2c2ccccc2)cc1	x	x	x	-4	x	4	x	x	x	x	x
COCC(=O)Nc1nc2ccc(C)cc2s1	68*	30	0	14	58*	2	67*	62*	88*	82*	64*
Cc1cccc2[nH]c(-c3ccc(NC(=O)c4ccco4)cc3)nc12	91*	77*	15	28	90*	-213	-22	80*	96*	75*	78*
COc1ccc2oc(C(=O)Nc3nccs3)c(C)c2c1	30	-5	x	40	83*	-145	15	34	39	41	20
Oc1cccc(Nc2ncnc3ccccc23)c1	3	-1	-17	5	11	-5	x	x	x	x	x
Cc1c(C(=O)Nc2ccc(N3CCOCC3)cc2)oc2ccccc12	70*	32	32	40	67*	13	12	59*	62*	54*	11
COc1ccc(-c2nc(-c3ccc(Br)o3)no2)cc1	49	25	29	41	70*	4	6	12	11	27	9
